Hit rate of the full screen: of about 330,000 compounds, about 3,800 (1.2%) were called active. Cut-off read from the data, not from the text of the source: active = inhibition above about 15%; inconclusive = no clear call, values can overlap the other calls; inactive = below that. Only a selection was taken, and actives are over-represented in it overall.
What follows are molecules tested against NAD-dependent protein deacylase sirtuin-5, mitochondrial (Homo sapiens) (UniProt Q9NXA8) (assay: blockers of sirtuin-5 deacylase activity – biochemical, fluorescence imaging, single point, set 5, primary screen (AID 652115)). Settings: Purified SirT5, succinyl-peptide AMC, trypsin-coupled fluorescence; at 15 µM; hits give high values.
NAD-dependent protein deacylase sirtuin-5, mitochondrial (Homo sapiens), sequence (Q9NXA8 whole entry, looked up): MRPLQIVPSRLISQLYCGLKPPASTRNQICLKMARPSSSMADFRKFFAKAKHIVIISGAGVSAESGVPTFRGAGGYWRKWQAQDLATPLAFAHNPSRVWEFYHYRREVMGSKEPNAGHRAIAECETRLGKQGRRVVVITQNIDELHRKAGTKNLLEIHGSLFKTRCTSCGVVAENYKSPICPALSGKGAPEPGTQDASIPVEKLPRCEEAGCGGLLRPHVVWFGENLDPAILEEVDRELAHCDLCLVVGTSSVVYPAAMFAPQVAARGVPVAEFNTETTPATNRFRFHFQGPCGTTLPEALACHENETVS
With O=C(C[C@H]1CC[C@H]2[C@@H](COC[C@@H](O)CN2Cc2ccccc2F)O1)NCc1ccccc1F the inhibition was 3.18% (inactive). For CCC(=O)N1[C@H](C(=O)NC2CCC2)[C@@H](CO)[C@@H]2Cn3c(cccc3=O)[C@@H]21, the inhibition was -8.06% (inactive). In the case of CN1c2ccc(-c3cccc(F)c3)cc2[C@@H]2[C@@H](CCN2C(=O)Nc2ccccc2F)[C@@H]1CO, the inhibition is reported as -18.1% (inactive). For Cc1noc(C)c1S(=O)(=O)N(C)C[C@H]1Oc2ccc(NC(=O)C3CCCCC3)cc2C(=O)N([C@H](C)CO)C[C@@H]1C, the inhibition was -3.3% (inactive). CCCNC(=O)N1[C@H](CO)[C@@H](c2ccc(-c3ccc(C(=O)N(C)C)cc3)cc2)[C@@H]1C#N was tested, and the inhibition was 5.61% (inactive). For CCC(=O)N(C)C[C@@H]1Oc2ncc(C#CCC3CCCC3)cc2C(=O)N([C@@H](C)CO)C[C@H]1C, the inhibition was 2.53% (inactive). For O=C(CN1CCOCC1)N[C@@H]1CC[C@@H](CCNC(=O)C2CCCCC2)O[C@@H]1CO, the inhibition was 7.91% (inactive). In the case of CO[C@@H]1CN(C)C(=O)c2ccc(NC(=O)Nc3cc(F)ccc3F)cc2OC[C@@H](C)N(C)C[C@@H]1C, the inhibition is reported as 4.44% (inactive). In the case of C=CCOc1cccc(C2C(C(=O)c3ccc(C)o3)=C(O)C(=O)N2c2nnc(C)s2)c1 (stereo not drawn), the inhibition is reported as -0.578% (inactive). In the case of COc1ccc(OC)c(-n2c(=S)[nH]c3cc(C(=O)N4CCCCC4)ccc3c2=O)c1, the inhibition is reported as -0.433% (inactive). With COc1ccc2c3c([nH]c2c1)[C@@H](CO)N(Cc1cccc(F)c1)CC31CN(CC2CC2)C1 the inhibition was 3.68% (inactive). For COC(=O)C[C@H]1CC[C@H]2[C@@H](COc3ccc(NC(=O)C4CC4)cc3C(=O)N2C)O1, the inhibition was 4.29% (inactive). For COc1ccccc1S(=O)(=O)N(C)C[C@@H]1Oc2cc(C#CCC3CCCC3)ccc2S(=O)(=O)N([C@H](C)CO)C[C@H]1C, the inhibition was 18.3% (active). In the case of O=[N+]([O-])c1ccc2c(c1)Nc1nc3ccccc3nc1N2, the inhibition is reported as 1.03% (inactive). With O=C1CCC(C(=O)N2CCC(O)(c3ccccc3)CC2)CN1CCc1ccccc1 (stereo not drawn) the inhibition was 15.1% (active). For Cc1nc(N2[C@H](CO)[C@H](c3ccccc3)[C@H]2CNCC2CCCCC2)sc1C, the inhibition was 5.49% (inactive). Cc1ccccc1S(=O)(=O)N[C@H]1CC[C@@H](CCn2cc(Cc3ccccc3)nn2)O[C@H]1CO was tested, and the inhibition was 31.4% (active). With O=C(COC(=O)c1ccc([N+](=O)[O-])o1)NC12CC3CC(CC(C3)C1)C2 the inhibition was -5.22% (inactive). In the case of COc1ccc(S(=O)(=O)Nc2ccc3c(c2)C(=O)N([C@H](C)CO)C[C@@H](C)[C@H](CN(C)S(=O)(=O)c2ccc(Cl)cc2)OCCCC[C@@H](C)O3)cc1, the inhibition is reported as 13.8% (inactive). With Nc1ccccc1-c1cn(CC(=O)Nc2ccon2)nn1 the inhibition was -0.431% (inactive). Cc1c(C(=O)NCCN2CCOCC2)sc2nc(-c3ccc(F)cc3)cn12 was tested, and the inhibition was 26.8% (active). With CN1c2ccc(Br)cc2[C@@H]2[C@@H](CCN2C(=O)Cc2ccccc2)[C@@H]1CO the inhibition was 0.309% (inactive). COCC(=O)N1CC(=O)N2[C@H](CO)[C@@H](c3ccc(C#CC4CCCCC4)cc3)[C@@H]2C1 was tested, and the inhibition was -3.9% (inactive). With Cc1ccc(C(=O)COC(=O)CCN2C(=O)C3C4CCC(C4)C3C2=O)cc1C (stereo not drawn) the inhibition was -2.42% (inactive). For CN1CCN(C(=O)C[C@@H]2C=C[C@@H](NS(=O)(=O)c3cccc(F)c3)[C@@H](CO)O2)CC1, the inhibition was 1.94% (inactive). With CCC(=O)Nc1ccc2c(c1)C(=O)N(C)[C@H]1CC[C@H](CC(=O)NCCOC)O[C@@H]1CO2 the inhibition was 2.38% (inactive). With Cc1ccc(C)c(NC(=O)c2ccc3nccnc3c2)c1 the inhibition was 0.033% (inactive). COc1ccc2c3c([nH]c2c1)[C@H](CO)N(C(=O)NC1CCCC1)CC31CN(C(=O)Nc2cccc(F)c2)C1 was tested, and the inhibition was 5.32% (inactive). COc1ccc2c3c([nH]c2c1)[C@@H](CO)N(S(C)(=O)=O)CC31CN(CC2CC2)C1 was tested, and the inhibition was 1.2% (inactive). For O=c1ccc2c(-c3ccccc3S(=O)(=O)O)c3ccc(O)c(O)c3oc-2c1O, the inhibition was 15.8% (active). For C/C=C/c1cnc2c(c1)C(=O)N([C@@H](C)CO)C[C@@H](C)[C@@H](CN(C)C(=O)c1cnccn1)O2, the inhibition was -1.71% (inactive). COc1ccc(Br)cc1/C=N/Nc1ccc(Cl)c(C(=O)O)c1 was tested, and the inhibition was -8.87% (inactive). Cc1ccc(S(=O)(=O)N(C)C[C@@H]2Oc3cc(C4=CCCC4)ccc3S(=O)(=O)N([C@@H](C)CO)C[C@@H]2C)cc1 was tested, and the inhibition was 8.8% (inactive). In the case of C[C@@H](O)C#Cc1cnc2c(c1)C(=O)N([C@@H](C)CO)C[C@H](C)[C@H](CN(C)C(=O)c1ccccc1F)O2, the inhibition is reported as 2.03% (inactive). In the case of CCCC(=O)N1CC2(C1)CN(C(=O)Nc1cccc(F)c1)[C@@H](CO)c1c2c2ccc(OC)cc2n1C, the inhibition is reported as 7.29% (inactive). With O=C(COC(=O)c1ccc(O)cc1O)NC(=O)c1ccccc1 the inhibition was 0.616% (inactive). For CO[C@@H](CN(C)C(=O)c1cnccn1)[C@@H](C)CN([C@@H](C)CO)S(=O)(=O)c1ccc(F)cc1, the inhibition was 3.39% (inactive). With CO[C@@H]1CN(C)C(=O)c2cc(NC(=O)c3cnccn3)ccc2OC[C@@H](C)N(C(=O)C2CC2)C[C@@H]1C the inhibition was 2.16% (inactive). For CCC(=O)N[C@H]1CC[C@H](CCn2cc(-c3cccc(OC)c3)nn2)O[C@H]1CO, the inhibition was -2.52% (inactive). In the case of Cc1ccc(NC(=O)Cc2nnc(SCC(=O)Nc3nncs3)n2C)cc1, the inhibition is reported as 17.8% (active). With OC[C@@H]1[C@H](c2ccc(Br)cc2)[C@@H]2CN(Cc3ccccn3)CCCCN12 the inhibition was 3.43% (inactive). In the case of CC(Oc1ccc(F)cc1F)C(=O)/C=C/N(C)C (stereo not drawn), the inhibition is reported as 38.2% (active). In the case of COc1ccccc1CNC(=O)C[C@H]1C[C@@H]2c3cc(NC(=O)Nc4ccccc4F)ccc3O[C@@H]2[C@H](CO)O1, the inhibition is reported as -5.72% (inactive). For CC(C)C#Cc1ccc2c(c1)O[C@H](CN(C)Cc1ccccc1)[C@H](C)CN([C@@H](C)CO)S2(=O)=O, the inhibition was -0.3% (inactive). In the case of O=C(COC(=O)c1ccc(Br)o1)NC12CC3CC(CC(C3)C1)C2, the inhibition is reported as 15.6% (active). For CCOC1=C2[C@@H](CN(S(=O)(=O)c3ccc(C)cc3)[C@H]2c2ccccc2F)[C@H]2C(=O)N(Cc3ccccc3)C(=O)[C@H]2C1, the inhibition was 10.7% (inactive). O=C(C[C@@H]1C[C@@H]2c3cc(NS(=O)(=O)c4ccc(F)cc4)ccc3O[C@@H]2[C@H](CO)O1)NCc1cc(F)ccc1F was tested, and the inhibition was -3.29% (inactive). For CCOC(=O)[C@]12CCCC=C1N(CCC1=CCCCC1)C(=O)[C@H](CC(=O)N1CCN(C(=O)c3ccco3)CC1)C2, the inhibition was 16.3% (active). In the case of COCCNC(=O)C[C@H]1C[C@H]2c3cc(NS(C)(=O)=O)ccc3O[C@H]2[C@H](CO)O1, the inhibition is reported as -4.62% (inactive). For O=C(C[C@@H]1C=C[C@@H](NC(=O)C2CC2)[C@H](CO)O1)NCCCN1CCOCC1, the inhibition was 4.53% (inactive). C=CCC[C@H](Cc1ccc(F)cc1)C(=O)OC[C@H](C)NC(=O)[C@H](CC=C)CC(=O)N(CCO)Cc1ccccc1 was tested, and the inhibition was 16.9% (active). For COCC(=O)N(C)C[C@H]1Oc2cc(C#C[C@@H](C)O)ccc2S(=O)(=O)N([C@H](C)CO)C[C@H]1C, the inhibition was -5.34% (inactive). With COc1ccc(S(=O)(=O)N(C)C[C@H]2OCCCC[C@@H](C)Oc3ccc(NS(=O)(=O)c4ccc(C)cc4)cc3C(=O)N([C@@H](C)CO)C[C@@H]2C)cc1 the inhibition was 21.4% (active). With NC1=C([N+](=O)[O-])C(c2ccccc2)C2=C(CCCC2=O)O1 (stereo not drawn) the inhibition was 15.7% (active). COc1ccc(C#Cc2cnc3c(c2)C(=O)N([C@H](C)CO)C[C@H](C)[C@H](CN(C)C(=O)CC2CC2)O3)cc1 was tested, and the inhibition was 8.29% (inactive). For CN1c2ccc(C3=CCCCC3)cc2[C@@H]2[C@@H](CCN2S(=O)(=O)c2ccccc2F)[C@H]1CO, the inhibition was 3.11% (inactive). C[C@@H]1CCCCO[C@@H](CN(C)S(C)(=O)=O)[C@H](C)CN([C@@H](C)CO)C(=O)c2cc(NS(=O)(=O)c3cccs3)ccc2O1 was tested, and the inhibition was -3.17% (inactive). In the case of COc1ccc(NC(=O)N[C@H]2CC[C@H](CCn3cc(-c4ccccc4F)nn3)O[C@H]2CO)cc1, the inhibition is reported as -0.072% (inactive). CC1COc2ccccc2N1S(=O)(=O)c1ccccc1 (stereo not drawn) was tested, and the inhibition was -1.33% (inactive). For C[C@H](CO)N1C[C@H](C)[C@@H](CN(C)C(=O)Nc2ccnc(N3CCOCC3)c2)OCc2ccccc2-c2c(n(C)c3ccccc23)C1=O, the inhibition was -5.68% (inactive). For COc1ccc(CN(C)C[C@@H]2OCCCC[C@H](C)Oc3ccc(NS(=O)(=O)c4ccc(F)cc4)cc3C(=O)N([C@H](C)CO)C[C@H]2C)cc1, the inhibition was -3.51% (inactive). In the case of C[C@@H]1CN([C@H](C)CO)C(=O)c2cc(-c3cccc(F)c3)cnc2O[C@@H]1CN(C)C, the inhibition is reported as 21.7% (active). For CO[C@H]1CN(C)C(=O)c2ccc(NC(=O)c3ccno3)cc2OC[C@@H](C)N(S(C)(=O)=O)C[C@H]1C, the inhibition was 17% (active). In the case of CC(C)c1nnc(NC(=O)CCC(=O)N2CCN(c3cccc(Cl)c3)CC2)s1, the inhibition is reported as 0.459% (inactive). In the case of C[C@@H]1CN([C@H](C)CO)C(=O)Cc2cc(NC(=O)Cc3cn(C)c4ccccc34)ccc2O[C@@H]1CN(C)S(=O)(=O)c1ccccc1, the inhibition is reported as 0.96% (inactive). In the case of O=C(CC1CC1)Nc1ccc2c(c1)[C@@H]1C[C@@H](CC(=O)NC3CCCCC3)O[C@@H](CO)[C@@H]1O2, the inhibition is reported as -2.5% (inactive). For O=C(C1CC1)N1CC(=O)N2[C@H](CO)[C@@H](c3ccc(-c4ccccc4F)cc3)[C@@H]2C1, the inhibition was -3.61% (inactive). For Cc1cccc(-n2c(C)cc(/C=N\NC(=O)c3cccs3)c2C)c1, the inhibition was -1.07% (inactive). CC=Cc1ccc2n(c1=O)C[C@@H]1[C@@H](CO)[C@H](C(=O)NCC3CC3)[C@H]2N1C(=O)c1ccccc1 (mixture of isomers) was tested, and the inhibition was -10.5% (inactive). In the case of O=C(Cc1ccccn1)N1CC(=O)N2[C@H](CO)[C@@H](c3ccc(C#CC4CCCC4)cc3)[C@H]2C1, the inhibition is reported as 1.82% (inactive). For COc1ccc(NC(=O)Nc2cccc3c2O[C@H](CN(C)S(=O)(=O)c2cccs2)[C@H](C)CN([C@@H](C)CO)C3=O)cc1, the inhibition was 1.18% (inactive). In the case of CC1CCN(C(=S)c2ccc(-c3ccc(Cl)cc3Cl)o2)CC1, the inhibition is reported as 17.1% (active). Cc1ccc(-c2cnc3c(c2)C(=O)N([C@H](C)CO)C[C@H](C)[C@@H](CN(C)C(=O)c2cccc(F)c2)O3)cc1 was tested, and the inhibition was -11.3% (inactive).
